From the supplement of paper PMC10849652
Targets with a hit are over-represented here; the source holds about 7,900 in all. About 0.6% of all pairs of compound and target were hits.

Each target was assayed with C1COCCN1CCN2C3=CC=CC=C3N=C2NC(=O)C4=CC(=CC=C4)[N+](=O)[O-] [IRAK-1-4 Inhibitor I] (assay: log2 fold change, soluble protein after heating vs DMSO (PISA); higher = thermal stabilisation; K562 cells, 10 uM, 30 min; active = over 0.2 and 3.5 SD of the protein, either way, in both replicates (recomputed)).
Summary of the method: (§1)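 K562 cells at 2×10^6 cells/mL were given 10 μM compound for 30 min. Aliquots then went through 3 min of heating across 48°C-58°C, were pooled, and were extracted in PBS with 0.5% NP-40 at 4°C, and the supernatant after 21,000xg for 90 min was quantified by TMTpro 16plex LC-MS/MS with channel sums equalised. Thermal stability relative to control samples, from duplicates, is given as log2 fold change.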

Chain of UniProt Q8N5L8 (Q8N5L8 whole entry, looked up): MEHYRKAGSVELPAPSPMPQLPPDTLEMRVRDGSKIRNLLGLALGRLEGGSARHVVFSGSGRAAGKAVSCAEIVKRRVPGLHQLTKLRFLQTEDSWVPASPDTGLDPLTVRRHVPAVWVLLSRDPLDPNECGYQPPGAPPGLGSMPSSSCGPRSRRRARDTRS
Chain of UniProt Q92930 (Q92930 whole entry, looked up): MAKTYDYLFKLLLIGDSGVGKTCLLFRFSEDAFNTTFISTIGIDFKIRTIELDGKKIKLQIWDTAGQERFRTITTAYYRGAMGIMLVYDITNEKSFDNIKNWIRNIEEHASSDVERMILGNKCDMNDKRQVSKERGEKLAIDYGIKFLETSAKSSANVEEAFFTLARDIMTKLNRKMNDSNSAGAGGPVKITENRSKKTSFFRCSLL
Chain of UniProt O00767 (O00767 whole entry, looked up): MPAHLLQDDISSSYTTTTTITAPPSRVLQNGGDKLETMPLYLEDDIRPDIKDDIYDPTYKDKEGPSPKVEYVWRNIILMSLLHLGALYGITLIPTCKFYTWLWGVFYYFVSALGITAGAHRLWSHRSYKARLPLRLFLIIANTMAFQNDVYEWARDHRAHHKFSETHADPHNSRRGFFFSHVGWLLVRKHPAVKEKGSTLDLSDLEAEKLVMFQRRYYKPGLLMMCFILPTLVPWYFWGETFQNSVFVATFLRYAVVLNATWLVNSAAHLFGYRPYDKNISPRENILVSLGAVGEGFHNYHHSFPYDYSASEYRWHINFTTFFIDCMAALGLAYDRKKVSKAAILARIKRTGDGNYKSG
Chain of UniProt P58004 (P58004 whole entry, looked up): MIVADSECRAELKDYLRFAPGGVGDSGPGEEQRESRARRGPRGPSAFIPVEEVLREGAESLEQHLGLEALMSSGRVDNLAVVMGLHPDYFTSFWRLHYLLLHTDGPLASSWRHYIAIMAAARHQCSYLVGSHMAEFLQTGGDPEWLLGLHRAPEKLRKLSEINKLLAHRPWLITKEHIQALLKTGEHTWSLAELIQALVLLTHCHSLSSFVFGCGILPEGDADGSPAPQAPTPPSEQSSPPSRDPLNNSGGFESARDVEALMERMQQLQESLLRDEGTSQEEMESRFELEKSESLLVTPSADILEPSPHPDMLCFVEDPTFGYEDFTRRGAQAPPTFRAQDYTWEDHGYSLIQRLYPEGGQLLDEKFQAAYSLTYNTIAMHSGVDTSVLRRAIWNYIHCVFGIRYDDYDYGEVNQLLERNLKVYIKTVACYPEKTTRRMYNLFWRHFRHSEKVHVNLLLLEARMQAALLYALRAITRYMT
Chain of UniProt Q5JTH9 (Q5JTH9 whole entry, looked up): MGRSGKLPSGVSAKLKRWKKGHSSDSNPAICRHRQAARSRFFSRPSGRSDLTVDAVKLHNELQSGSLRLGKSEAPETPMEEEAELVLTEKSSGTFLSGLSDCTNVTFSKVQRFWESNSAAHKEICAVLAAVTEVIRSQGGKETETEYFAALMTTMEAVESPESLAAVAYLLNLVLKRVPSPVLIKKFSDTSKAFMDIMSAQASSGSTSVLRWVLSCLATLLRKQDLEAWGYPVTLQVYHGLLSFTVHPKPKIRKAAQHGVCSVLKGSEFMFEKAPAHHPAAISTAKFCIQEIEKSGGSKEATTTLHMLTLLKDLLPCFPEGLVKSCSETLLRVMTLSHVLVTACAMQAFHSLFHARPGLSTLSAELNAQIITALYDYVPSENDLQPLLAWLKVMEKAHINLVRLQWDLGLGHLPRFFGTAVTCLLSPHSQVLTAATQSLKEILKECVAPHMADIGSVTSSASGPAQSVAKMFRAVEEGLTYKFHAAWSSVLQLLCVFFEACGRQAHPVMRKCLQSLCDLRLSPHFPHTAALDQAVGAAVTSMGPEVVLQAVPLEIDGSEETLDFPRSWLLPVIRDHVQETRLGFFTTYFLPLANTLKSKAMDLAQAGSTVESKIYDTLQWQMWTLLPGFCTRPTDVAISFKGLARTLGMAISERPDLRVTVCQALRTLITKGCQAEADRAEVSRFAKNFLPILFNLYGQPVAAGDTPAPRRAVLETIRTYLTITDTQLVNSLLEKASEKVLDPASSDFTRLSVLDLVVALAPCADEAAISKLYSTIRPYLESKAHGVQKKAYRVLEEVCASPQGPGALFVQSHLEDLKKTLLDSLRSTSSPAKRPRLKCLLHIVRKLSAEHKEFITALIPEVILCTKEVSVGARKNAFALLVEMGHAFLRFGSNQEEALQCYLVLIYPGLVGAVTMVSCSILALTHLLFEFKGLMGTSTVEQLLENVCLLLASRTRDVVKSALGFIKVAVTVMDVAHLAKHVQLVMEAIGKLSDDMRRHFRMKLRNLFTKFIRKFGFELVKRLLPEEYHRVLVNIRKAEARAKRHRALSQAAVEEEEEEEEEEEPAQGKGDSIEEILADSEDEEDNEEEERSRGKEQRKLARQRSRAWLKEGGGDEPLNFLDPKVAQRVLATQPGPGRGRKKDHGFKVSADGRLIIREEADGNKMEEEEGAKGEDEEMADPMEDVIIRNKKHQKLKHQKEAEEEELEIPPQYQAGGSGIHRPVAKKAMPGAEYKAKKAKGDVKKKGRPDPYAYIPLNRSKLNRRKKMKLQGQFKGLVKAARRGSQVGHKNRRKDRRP
Chain of UniProt Q96IZ7 (Q96IZ7 whole entry, looked up): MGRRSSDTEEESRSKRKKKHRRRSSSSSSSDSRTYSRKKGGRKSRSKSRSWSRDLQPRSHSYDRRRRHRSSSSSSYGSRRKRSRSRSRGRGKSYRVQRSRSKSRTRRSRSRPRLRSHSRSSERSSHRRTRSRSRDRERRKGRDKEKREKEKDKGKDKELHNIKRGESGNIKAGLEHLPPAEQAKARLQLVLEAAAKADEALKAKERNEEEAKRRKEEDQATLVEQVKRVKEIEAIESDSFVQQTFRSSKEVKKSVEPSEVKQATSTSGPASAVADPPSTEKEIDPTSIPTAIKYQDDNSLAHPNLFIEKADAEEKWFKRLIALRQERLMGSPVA
Chain of UniProt P46063 (P46063 whole entry, looked up): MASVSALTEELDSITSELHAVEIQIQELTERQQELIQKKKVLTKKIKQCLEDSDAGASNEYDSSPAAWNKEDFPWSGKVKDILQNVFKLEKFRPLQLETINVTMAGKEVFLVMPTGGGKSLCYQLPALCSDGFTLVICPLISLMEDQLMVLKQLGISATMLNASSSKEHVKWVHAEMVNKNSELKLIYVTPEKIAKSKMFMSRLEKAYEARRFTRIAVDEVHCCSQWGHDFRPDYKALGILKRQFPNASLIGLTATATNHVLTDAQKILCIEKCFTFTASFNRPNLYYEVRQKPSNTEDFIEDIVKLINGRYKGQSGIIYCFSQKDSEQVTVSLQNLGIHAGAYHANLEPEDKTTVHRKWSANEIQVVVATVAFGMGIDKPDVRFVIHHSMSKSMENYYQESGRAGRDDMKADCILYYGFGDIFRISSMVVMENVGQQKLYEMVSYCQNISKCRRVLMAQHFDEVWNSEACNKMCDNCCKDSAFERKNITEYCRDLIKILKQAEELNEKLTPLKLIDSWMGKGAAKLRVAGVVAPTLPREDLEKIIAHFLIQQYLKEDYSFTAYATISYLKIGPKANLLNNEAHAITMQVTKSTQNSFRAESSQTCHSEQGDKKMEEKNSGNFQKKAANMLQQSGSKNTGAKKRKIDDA
Chain of UniProt O43818 (O43818 whole entry, looked up): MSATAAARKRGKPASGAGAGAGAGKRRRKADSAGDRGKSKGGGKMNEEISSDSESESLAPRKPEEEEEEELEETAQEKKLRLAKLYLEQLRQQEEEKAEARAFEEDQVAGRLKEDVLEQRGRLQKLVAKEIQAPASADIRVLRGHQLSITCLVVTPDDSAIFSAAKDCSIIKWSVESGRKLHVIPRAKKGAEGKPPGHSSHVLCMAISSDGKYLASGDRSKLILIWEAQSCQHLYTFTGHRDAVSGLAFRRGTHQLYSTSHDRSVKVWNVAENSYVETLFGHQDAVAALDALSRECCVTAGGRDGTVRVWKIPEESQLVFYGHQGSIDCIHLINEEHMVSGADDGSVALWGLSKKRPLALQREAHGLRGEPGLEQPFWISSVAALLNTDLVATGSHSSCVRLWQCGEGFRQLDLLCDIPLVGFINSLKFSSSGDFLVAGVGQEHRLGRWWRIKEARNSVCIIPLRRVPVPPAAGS
Chain of UniProt P51148 (P51148 whole entry, looked up): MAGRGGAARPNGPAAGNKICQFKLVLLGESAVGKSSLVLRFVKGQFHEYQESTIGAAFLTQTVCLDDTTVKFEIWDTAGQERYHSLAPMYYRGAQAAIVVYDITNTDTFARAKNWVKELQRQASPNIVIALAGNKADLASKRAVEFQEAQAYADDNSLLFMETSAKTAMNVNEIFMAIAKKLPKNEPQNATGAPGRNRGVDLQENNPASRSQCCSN

log2 fold change, inactive:
RPP25L (UniProt Q8N5L8) -0.102
RECQL (UniProt P46063) 0.013
RABGAP1L isoform 3 (UniProt Q5R372) 0.057
RRP12 (UniProt Q5JTH9) -0.018
SCD (UniProt O00767) 0.048
SESN2 (UniProt P58004) -0.143
RPS9 (UniProt P46781) -0.1
RSRC1 (UniProt Q96IZ7) -0.062
RAB8B (UniProt Q92930) 0.028
RBM8A (UniProt Q9Y5S9) -0.027

What follows are targets tested with C=CC(=O)N1CCC[C@@H](n2nc(-c3ccc(Oc4ccccc4)cc3)c3c(N)ncnc32)C1 [ibrutinib] in the same assay as above.
Summary of the method: as §1

log2 fold change, inactive:
RPS6KA1 isoform 2 (UniProt Q15418) -0.062
RRP9 (UniProt O43818) 0.017
SLC19A1 (UniProt P41440) -0.025
RBM12 (UniProt Q9NTZ6) -0.018
RNF167 (UniProt Q9H6Y7) 0.015
SEPTIN5 (UniProt Q99719) -0.013
RUNX1 isoform 8 (UniProt Q01196) 0.058
RAP1GDS1 isoform 5 (UniProt P52306) -0.098
RBM33 (UniProt Q96EV2) 0.024
RSRC2 (UniProt Q7L4I2) -0.035
RGS10 (UniProt O43665) 0.047
SEC31A (UniProt O94979) -0.11
RPTOR (UniProt Q8N122) 0.051
RPS16 (UniProt P62249) 0.036
RELA (UniProt Q04206) -0.002
RCOR1 (UniProt Q9UKL0) -0.036
SETMAR (UniProt Q53H47) -0.04
RAB5C isoform 2 (UniProt P51148) 0.017
ROCK2 (UniProt O75116) -0.052
ROCK1 (UniProt Q13464) 0.013
SLC18B1 (UniProt Q6NT16) 0.042
SAAL1 (UniProt Q96ER3) -0.035
RPS2 (UniProt P15880) 0.042
RPP25L (UniProt Q8N5L8) 0.021
RECQL (UniProt P46063) 0.002
RABGAP1L isoform 3 (UniProt Q5R372) 0.02
RRP12 (UniProt Q5JTH9) -0.1
SCD (UniProt O00767) -0.023
SESN2 (UniProt P58004) 0.034
RPS9 (UniProt P46781) -0.025
RSRC1 (UniProt Q96IZ7) 0.034
RAB8B (UniProt Q92930) -0.009
RBM8A (UniProt Q9Y5S9) -0.017
